Experimental data taken from PubChem BioAssay (NCATS).
Records with an inconclusive call do not appear. Entries that show only a call come without a potency. Active and inactive are the calls of the source. Unless noted, calls come from the whole dose curve; as a rule, active = well fitted curve in the direction sought with a large enough effect; inconclusive = small, poorly fitted or top-dose-only effect, or another doubt; inactive = no such curve, though single readings can be large; an effect the other way counts as inactive or inconclusive.

Assays:
[1] = qHTS Assay for Lipid Storage Modulators (AID 1519; calls by dose curve); details: Drosophila S3 cells, BODIPY lipid droplet/cell ratio, laser cytometry, cells loaded with oleic acid; for activity change, negative = inhibition: at 57.5 µM (top of the series)
Procedure, shortened: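 Cells seeded at 5,000 per well were treated with compounds over a concentration series and loaded with oleic acid (400 uM, as added). Lipid droplet fluorescence (488 nm excitation, 500-530 nm channel) was read by laser-scanning cytometry and normalized to 20 uM Triacsin C.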

[2] = target: ATP-dependent 6-phosphofructokinase (Trypanosoma brucei brucei) (UniProt O15648); assay: qHTS Assay to Find Inhibitors of T. brucei phosphofructokinase: hit validation (AID 492961);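 note: luminescence reports ADP formed as PFK phosphorylates fructose-6-phosphate with ATP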; details: T. brucei PFK, ADP-Glo luminescence; series mostly up to 24.3 µM
Chain of ATP-dependent 6-phosphofructokinase (Trypanosoma brucei brucei) (O15648 whole entry, looked up): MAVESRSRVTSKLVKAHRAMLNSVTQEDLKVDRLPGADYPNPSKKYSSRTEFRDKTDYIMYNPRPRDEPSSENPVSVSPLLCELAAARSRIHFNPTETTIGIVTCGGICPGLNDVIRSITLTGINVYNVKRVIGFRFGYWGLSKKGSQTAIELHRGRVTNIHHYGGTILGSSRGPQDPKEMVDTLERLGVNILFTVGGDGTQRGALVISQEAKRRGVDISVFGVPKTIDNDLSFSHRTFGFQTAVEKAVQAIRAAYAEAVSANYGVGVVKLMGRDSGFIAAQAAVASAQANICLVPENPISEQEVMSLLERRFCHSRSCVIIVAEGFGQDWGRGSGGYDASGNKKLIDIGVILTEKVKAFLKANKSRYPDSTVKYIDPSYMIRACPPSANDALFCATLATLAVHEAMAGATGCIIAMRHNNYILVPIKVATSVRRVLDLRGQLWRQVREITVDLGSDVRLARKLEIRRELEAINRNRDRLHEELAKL
Procedure, shortened: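 PFK 1.25 nM, F6P 0.5 mM, ATP 0.1 mM, MgCl2 5 mM, 0.1 M TEA pH 8.0, Tween20 0.01%, BSA 0.1%; 45 min RT. ADP-Glo two-step detection, luminescence. qHTS titration; curve fitting with curve-class categorization.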

[3] = target: Ubiquitin carboxyl-terminal hydrolase 1 (Homo sapiens) (UniProt O94782); assay: Inhibitors of USP1/UAF1: Pilot qHTS (AID 504865); details: purified USP1/UAF1, Ub-rhodamine cleavage fluorescence; series mostly up to 114 µM;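 note: rhodamine fluorescence freed from ubiquitin-rhodamine substrate followed over time; top concentration of the series differs between compounds; nearly all actives have a fitted effect of over 35% in size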
Chain of Ubiquitin carboxyl-terminal hydrolase 1 (Homo sapiens) (O94782 whole entry, looked up): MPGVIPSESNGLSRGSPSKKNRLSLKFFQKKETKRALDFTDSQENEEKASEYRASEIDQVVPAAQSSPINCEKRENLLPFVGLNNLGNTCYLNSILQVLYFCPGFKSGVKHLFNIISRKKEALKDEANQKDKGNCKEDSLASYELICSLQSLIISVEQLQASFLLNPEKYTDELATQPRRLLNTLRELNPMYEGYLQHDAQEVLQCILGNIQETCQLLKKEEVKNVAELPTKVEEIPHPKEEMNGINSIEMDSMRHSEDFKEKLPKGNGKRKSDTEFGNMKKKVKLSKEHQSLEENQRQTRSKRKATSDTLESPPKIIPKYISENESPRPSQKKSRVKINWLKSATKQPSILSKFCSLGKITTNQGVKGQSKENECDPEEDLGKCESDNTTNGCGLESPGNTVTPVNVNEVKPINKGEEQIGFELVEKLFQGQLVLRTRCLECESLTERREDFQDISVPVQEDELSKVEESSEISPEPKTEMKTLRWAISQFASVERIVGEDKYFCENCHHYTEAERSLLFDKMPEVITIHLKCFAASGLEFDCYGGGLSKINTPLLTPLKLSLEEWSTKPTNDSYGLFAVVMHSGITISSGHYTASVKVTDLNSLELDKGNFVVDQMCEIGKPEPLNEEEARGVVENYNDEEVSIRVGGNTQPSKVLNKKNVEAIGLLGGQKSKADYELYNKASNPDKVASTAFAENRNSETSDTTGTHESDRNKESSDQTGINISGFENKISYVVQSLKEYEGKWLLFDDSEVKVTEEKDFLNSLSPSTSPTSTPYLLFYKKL
Procedure, shortened: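 Kinetic fluorescence assay: 1nM USP1/UAF1, 15 min compound preincubation, then 150nM Ub-Rho; 480/540 nm.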

[4] = target: Luciferin 4-monooxygenase (Photinus pyralis) (UniProt P08659); assay: Biochemical firefly luciferase enzyme assay for NPC (AID 624030);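 note: purified P. pyralis luciferase at 10 nM with luciferin and ATP substrate; nearly all actives have a fitted effect of over 70% in size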; details: purified P. pyralis luciferase, luminescence, 5 min; series mostly up to 24.9 µM
Chain of Luciferin 4-monooxygenase (Photinus pyralis) (P08659 whole entry, looked up): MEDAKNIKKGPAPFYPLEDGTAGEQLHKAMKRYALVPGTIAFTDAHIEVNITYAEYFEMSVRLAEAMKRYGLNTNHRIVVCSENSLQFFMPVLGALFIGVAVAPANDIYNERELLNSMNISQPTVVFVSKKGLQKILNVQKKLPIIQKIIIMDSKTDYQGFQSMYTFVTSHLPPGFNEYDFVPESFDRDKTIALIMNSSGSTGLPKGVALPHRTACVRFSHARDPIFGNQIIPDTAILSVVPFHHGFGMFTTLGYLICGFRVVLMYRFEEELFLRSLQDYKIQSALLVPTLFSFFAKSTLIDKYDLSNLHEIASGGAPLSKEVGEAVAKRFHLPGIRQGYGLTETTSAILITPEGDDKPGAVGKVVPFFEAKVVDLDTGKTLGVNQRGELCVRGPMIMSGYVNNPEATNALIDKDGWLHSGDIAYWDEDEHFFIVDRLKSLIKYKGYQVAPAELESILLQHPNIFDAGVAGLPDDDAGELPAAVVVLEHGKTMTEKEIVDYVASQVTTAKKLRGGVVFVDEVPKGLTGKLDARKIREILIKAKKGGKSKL
Procedure, shortened: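 Counter-screen for direct inhibition of the luciferase enzyme by approved-drug library compounds, run at 10 nM enzyme in 50 mM Tris acetate (final). Luminescence was read within 5 min of enzyme-buffer addition and normalized to PTC124 versus DMSO (0%).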

[5] = qHTS profiling for inhibitors of Plasmodium falciparum proliferation (AID 504749); note: nearly all actives have a fitted effect of over 60% in size; details: P. falciparum in erythrocytes, SYBR Green DNA, 72 h, at 28.7 µM (top of the series)
Procedure, shortened: (§1)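 Parasite proliferation within erythrocytes, 72 h exposure. Endpoint: SYBR Green I fluorescence after overnight lysis at room temperature. Controls: 0.29 uM artemisinin, DMSO.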

3D7 = assay: as above; details: P. falciparum in erythrocytes, SYBR Green DNA, 72 h; series mostly up to 12.8 µM
Procedure, shortened: as §1

AS120 = assay: as above; details: P. falciparum in erythrocytes, SYBR Green DNA, 72 h; series mostly up to 12.8 µM
Procedure, shortened: as §1

C2A = assay: as above; details: P. falciparum in erythrocytes, SYBR Green DNA, 72 h; series mostly up to 12.8 µM
Procedure, shortened: as §1

CP185 = assay: as above; details: P. falciparum in erythrocytes, SYBR Green DNA, 72 h; series mostly up to 12.8 µM
Procedure, shortened: as §1

CP191 = assay: as above; details: P. falciparum in erythrocytes, SYBR Green DNA, 72 h; series mostly up to 12.8 µM
Procedure, shortened: as §1

CP192 = assay: as above; details: P. falciparum in erythrocytes, SYBR Green DNA, 72 h; series mostly up to 12.8 µM
Procedure, shortened: as §1

CP217 = assay: as above; details: P. falciparum in erythrocytes, SYBR Green DNA, 72 h; series mostly up to 12.8 µM
Procedure, shortened: as §1

CP238 = assay: as above; details: P. falciparum in erythrocytes, SYBR Green DNA, 72 h; series mostly up to 12.8 µM
Procedure, shortened: as §1

CP247 = assay: as above; details: P. falciparum in erythrocytes, SYBR Green DNA, 72 h; series mostly up to 12.8 µM
Procedure, shortened: as §1

CP250 = assay: as above; details: P. falciparum in erythrocytes, SYBR Green DNA, 72 h; series mostly up to 12.8 µM
Procedure, shortened: as §1

CP262 = assay: as above; details: P. falciparum in erythrocytes, SYBR Green DNA, 72 h; series mostly up to 12.8 µM
Procedure, shortened: as §1

ECU = assay: as above; details: P. falciparum in erythrocytes, SYBR Green DNA, 72 h; series mostly up to 12.8 µM
Procedure, shortened: as §1

FAB9 = assay: as above; details: P. falciparum in erythrocytes, SYBR Green DNA, 72 h; series mostly up to 12.8 µM
Procedure, shortened: as §1

HB3 = assay: as above; details: P. falciparum in erythrocytes, SYBR Green DNA, 72 h; series mostly up to 12.8 µM
Procedure, shortened: as §1

SC27B = assay: as above; details: P. falciparum in erythrocytes, SYBR Green DNA, 72 h; series mostly up to 12.8 µM
Procedure, shortened: as §1

[6] = measured here: cell count channel max response
[7] = measured here: lipid channel max response

CCCC(=O)O[C@]1(C(=O)CO)CCC2[C@@H]3CCC4=CC(=O)CC[C@]4(C)C3C(O)C[C@]21C (some centres undefined)
activity change, negative = inhibition [1]: 9.93% (inactive) | max response [1, 6]: 7.86% | max response [1, 7]: 23.2% | outcome [2]: inactive | Potency [3]: inactive | Potency [4]: inactive | activity, negative = inhibition ([5]; parasite line A): 6.2% (inactive) | activity, negative = inhibition ([5]; parasite line B): 17.5% (inactive) | Potency (3D7): inactive | Potency (AS120): inactive | Potency (C2A): inactive | Potency (CP185): inactive | Potency (CP191): inactive | Potency (CP192): inactive | Potency (CP217): inactive | Potency (CP238): inactive | Potency (CP247): inactive | Potency (CP250): inactive | Potency (CP262): inactive | Potency (ECU): inactive | Potency (FAB9): inactive | Potency (HB3): inactive | Potency (SC27B): inactive

CC(=O)OC1CCC2C3CCc4cc(O)ccc4C3CCC12C (centres undefined)
activity change, negative = inhibition [1]: -1.06% (inactive) | max response [1, 6]: 7.54% | max response [1, 7]: 8.25% | outcome [2]: inactive | Potency [4]: inactive | activity, negative = inhibition ([5]; parasite line A): 6.77% (inactive) | activity, negative = inhibition ([5]; parasite line B): 4.39% (inactive) | Potency (3D7): inactive | Potency (AS120): inactive | Potency (C2A): inactive | Potency (CP185): inactive | Potency (CP191): inactive | Potency (CP192): inactive | Potency (CP217): inactive | Potency (CP238): inactive | Potency (CP247): inactive | Potency (CP250): inactive | Potency (CP262): inactive | Potency (ECU): inactive | Potency (FAB9): inactive | Potency (HB3): inactive | Potency (SC27B): inactive

OCC1OC([S-])[C@H](O)C(O)C1O.[Au+] (some centres undefined)
activity change, negative = inhibition [1]: 9.01% (inactive) | max response [1, 6]: 5.52% | max response [1, 7]: 19.8% | outcome [2]: inactive | Potency [3]: inactive | Potency [4]: inactive | activity, negative = inhibition ([5]; parasite line A): -14% (inactive) | activity, negative = inhibition ([5]; parasite line B): -7.29% (inactive) | Potency (3D7): inactive | Potency (AS120): inactive | Potency (C2A): inactive | Potency (CP185): inactive | Potency (CP191): inactive | Potency (CP192): inactive | Potency (CP217): inactive | Potency (CP238): inactive | Potency (CP247): inactive | Potency (CP250): inactive | Potency (CP262): inactive | Potency (ECU): inactive | Potency (FAB9): inactive | Potency (HB3): inactive | Potency (SC27B): inactive

CCC(CCC(C)C1CCC2C3CC=C4CC(O)CC[C@@]4(C)C3CC[C@@]12C)C(C)C (some centres undefined)
activity change, negative = inhibition [1]: 3.18% (inactive) | max response [1, 6]: 9.21% | max response [1, 7]: 15.1% | outcome [2]: inactive | Potency [3]: inactive | Potency [4]: inactive | activity, negative = inhibition ([5]; parasite line A): -3.58% (inactive) | activity, negative = inhibition ([5]; parasite line B): 13.1% (inactive) | Potency (3D7): inactive | Potency (AS120): inactive | Potency (C2A): inactive | Potency (CP185): inactive | Potency (CP191): inactive | Potency (CP192): inactive | Potency (CP217): inactive | Potency (CP238): inactive | Potency (CP247): inactive | Potency (CP250): inactive | Potency (CP262): inactive | Potency (ECU): inactive | Potency (FAB9): inactive | Potency (HB3): inactive | Potency (SC27B): inactive

CNC1CC(N)[C@H](O)[C@@H](O[C@@H]2OC(CO)C3OC4(OC(C(N)CO)C(O)C(O)C4O)O[C@@H]3[C@H]2O)C1O (some centres undefined)
activity change, negative = inhibition [1]: 3.46% (inactive) | max response [1, 6]: 3.52% | max response [1, 7]: 7.53% | outcome [2]: inactive | Potency [3]: inactive | Potency [4]: inactive | activity, negative = inhibition ([5]; parasite line A): 1.25% (inactive) | activity, negative = inhibition ([5]; parasite line B): -26.8% (inactive) | Potency (3D7): inactive | Potency (AS120): inactive | Potency (C2A): inactive | Potency (CP185): inactive | Potency (CP191): inactive | Potency (CP192): inactive | Potency (CP217): inactive | Potency (CP238): inactive | Potency (CP247): inactive | Potency (CP250): inactive | Potency (CP262): inactive | Potency (ECU): inactive | Potency (FAB9): inactive | Potency (HB3): inactive | Potency (SC27B): inactive
